The supplement of paper PMC6089552
In all, about 3,200 compounds went through this assay and about 300 (9.4%) showed activity. Only a selection was taken, and actives are over-represented in it overall.

Tested on: A673/TR/shEF
Assay: cell viability (LOESS-normalised, relative to median of negative controls) (log2 ratio); higher = more viable cells (less compound effect), active = hit call of the paper (over 3 MAD below the median)
Settings: treatment time: 72 h
Outline: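 Doxycycline, present or absent from 24 h before compounds, was used to induce EWS-FLI1 shRNA knockdown in A673/TR/shEF Ewing sarcoma cells at 1,500 per well in 384-well plates. Cells then received library compounds at two or more concentrations, or DMSO controls, for three days. Viability was measured by CellTiter-Glo luminescence on an Envision reader, and per-plate LOESS correction, division by the negative-control median and log2 transformation followed.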

[1] = 0.25 µM, library screen: screen1, EWS-FLI1 expression: high (no doxycycline)
[2] = 0.25 µM, library screen: screen1, EWS-FLI1 expression: low (doxycycline-induced shRNA knockdown)
[3] = 2.5 µM, library screen: screen1, EWS-FLI1 expression: high (no doxycycline)
[4] = 2.5 µM, library screen: screen1, EWS-FLI1 expression: low (doxycycline-induced shRNA knockdown)
[5] = 0.103 µM, library screen: screen3, EWS-FLI1 expression: high (no doxycycline)
[6] = 0.103 µM, library screen: screen3, EWS-FLI1 expression: low (doxycycline-induced shRNA knockdown)
[7] = 0.308 µM, library screen: screen3, EWS-FLI1 expression: high (no doxycycline)
[8] = 0.308 µM, library screen: screen3, EWS-FLI1 expression: low (doxycycline-induced shRNA knockdown)
[9] = 0.926 µM, library screen: screen3, EWS-FLI1 expression: high (no doxycycline)
[10] = 0.926 µM, library screen: screen3, EWS-FLI1 expression: low (doxycycline-induced shRNA knockdown)
[11] = 2.8 µM, library screen: screen3, EWS-FLI1 expression: high (no doxycycline)
[12] = 2.8 µM, library screen: screen3, EWS-FLI1 expression: low (doxycycline-induced shRNA knockdown)
[13] = 8.3 µM, library screen: screen3, EWS-FLI1 expression: high (no doxycycline)
[14] = 8.3 µM, library screen: screen3, EWS-FLI1 expression: low (doxycycline-induced shRNA knockdown)
[15] = 25 µM, library screen: screen3, EWS-FLI1 expression: high (no doxycycline)
[16] = 25 µM, library screen: screen3, EWS-FLI1 expression: low (doxycycline-induced shRNA knockdown)

Measured: cell viability (log2)

COc1ccc(/C=C/C(=O)O)cc1OC
inactive: [1] -0.00585 | [2] -0.00138 | [3] 0.164 | [4] 0.0104

CC(C)N1C(=O)C(=Cc2cccs2)SC1=S
inactive: [1] 0.108 | [2] 0.0522 | [3] 0.148 | [4] 0.0877

O=C1CC[C@]23/C=C/C(=O)NCCCCNCCCNC(=O)/C=C/c4ccc(c2c4)O[C@@H]3C1
inactive: [1] 0.0958 | [2] 0.0883 | [3] 0.0986 | [4] 0.157

COc1cc([C@@H]2c3cc4c(cc3[C@@H](O[C@@H]3O[C@@H]5CO[C@@H](C)O[C@H]5[C@H](O)[C@H]3O)[C@H]3COC(=O)[C@H]23)OCO4)cc(OC)c1O
active: [3] -0.176 | 2.5 µM, library screen: screen2, EWS-FLI1 expression: high (no doxycycline) -0.711 | [11] -0.212 | [13] -0.857 | [14] -0.166 | [15] -1.25 | [16] -0.367
inactive: [5] 0.16 | [6] 0.0754 | [1] 0.0215 | [2] 0.0298 | 0.25 µM, library screen: screen2, EWS-FLI1 expression: high (no doxycycline) 0.197 | 0.25 µM, library screen: screen2, EWS-FLI1 expression: low (doxycycline-induced shRNA knockdown) 0.0698 | [7] 0.0781 | [8] 0.0446 | [9] 0.0107 | [10] 0.0985 | [4] 0.00733 | 2.5 µM, library screen: screen2, EWS-FLI1 expression: low (doxycycline-induced shRNA knockdown) 0.00714 | [12] -0.0251

COc1cc([C@@H]2c3cc4c(cc3[C@@H](O[C@@H]3O[C@@H]5CO[C@@H](c6cccs6)O[C@H]5[C@H](O)[C@H]3O)[C@H]3COC(=O)[C@H]23)OCO4)cc(OC)c1O
inactive: [5] -0.0319 | [6] -0.00588 | [8] -0.0159
active: [1] -0.797 | [2] -0.349 | [7] -0.326 | [9] -0.931 | [10] -0.262 | [3] -1.74 | [4] -0.557 | [11] -1.32 | [12] -0.472 | [13] -2.12 | [14] -0.477 | [15] -3.07 | [16] -0.784

CCCC(CC)CCOC(=O)COc1cc(Cl)c(Cl)cc1Cl (stereo not given)
inactive: [1] 0.0358 | [2] 0.0314 | [3] 0.0377 | [4] 0.068

NCCCC(N)CC(=O)NCC1NC(=O)C(CO)NC(=O)C(N)CNC(=O)C(C2CCN=C(N)N2)NC(=O)/C(=C/NC(N)=O)NC1=O (stereo not given)
inactive: [1] 0.0914 | [2] 0.117 | [3] 0.124 | [4] 0.0772

CC1=C(C(=O)OCCOc2ccccc2)C(c2coc3ccccc3c2=O)C2=C(CCCC2=O)N1 (stereo not given)
inactive: [1] 0.0678 | [2] -0.0908 | [3] 0.0965 | [4] 0.143
